Shown are actives, neighbours in structure and some others; about 1.8% of the full set was active somewhere.
PGK inhibitor = blocks T. brucei phosphoglycerate kinase | P07378 | PGK/GAPDH coupled, Kinase-Glo luminescence, 60 min | Potency, µM (doses to about 57.5 µM), actives largely listed as inhibitors | 0.043% of 380,000 active | AID 602233; also: nearly all actives have a fitted effect of over 60% in size
Target sequence (P07378 whole entry, looked up): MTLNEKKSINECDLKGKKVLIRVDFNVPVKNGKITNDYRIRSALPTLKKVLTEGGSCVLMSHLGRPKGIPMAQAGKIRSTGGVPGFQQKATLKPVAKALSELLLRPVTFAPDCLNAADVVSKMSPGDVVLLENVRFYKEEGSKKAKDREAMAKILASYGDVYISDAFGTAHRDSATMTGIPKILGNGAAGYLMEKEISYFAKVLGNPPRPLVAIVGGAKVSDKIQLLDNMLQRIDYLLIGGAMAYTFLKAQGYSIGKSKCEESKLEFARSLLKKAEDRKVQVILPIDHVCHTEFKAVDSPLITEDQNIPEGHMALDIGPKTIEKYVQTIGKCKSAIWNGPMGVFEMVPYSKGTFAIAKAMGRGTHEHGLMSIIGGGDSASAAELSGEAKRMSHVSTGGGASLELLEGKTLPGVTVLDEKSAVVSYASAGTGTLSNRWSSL
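Recombinant glycosomal PGK reaction used 1,3-bisphosphoglycerate generated in-well by GAPDH (100nM final) in 100mM TEA pH 7.6, 5mM MgCl2, 0.01% Tween-20. After 60 minutes at room temperature, ATP was read by Kinase-Glo Plus luminescence end-point.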
GLP1R cytotox = cytotoxicity counter-screen for GLP-1 receptor inverse agonists; AID 624418; HEK293 cAMP-luciferase reporter cells, luminescence, 24 h; 0.13% of 410,000 active; Potency, µM (doses to about 38.3 µM), actives largely listed as inhibitors;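 also: loss of luciferase light is scored as toxicity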
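Quantitative HTS format, 1536 wells, 200 cells/uL seeded. Compounds: 23 nL, 24 h, 37 °C. Detection: luciferase reagent, luminescence at 12 min RT; decreased signal taken as cytotoxic.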
GLP-1R inv ag = acts as inverse agonist at human GLP-1 receptor. P43220. HEK293 GLP-1R CRE-luciferase, luminescence, 24 h; GLP-1R form is constitutively active. Potency, µM (top dose mostly 38.3 µM), actives largely listed as inhibitors. 1.6% of 410,000 active. AID 624417; also: nearly all actives have a fitted effect of over 55% in size
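GLP-1R inverse agonism mode: basal reporter luminescence in engineered HEK293 cells measured after one day of compound exposure at 37 deg C, with a 12 min room-temperature detection step.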
GLP1R ag = GLP-1 receptor (human) agonism; P43220; HEK293 GLP-1R CRE-luciferase, luminescence, 4-6 h; cells express a hypersensitive GLP-1R form; Potency, µM (titrated, usually from 45.6 µM), usual class: activators; 0.007% of 380,000 active; AID 624172
Pin1 inh = inhibitors of human Pin1. Pin1 FP peptide displacement, HiFluor488, 10 min. 0.009% of 390,000 active. Q13526. Potency, µM (series often up to 115 µM), usual class: inhibitors; active = well fitted inhibition curve with a large enough effect in the polarisation, with a control signal flat, not every such curve was filed as active; inconclusive = small, poorly fitted or top-dose-only effect, or effect the other way, or a change in a side signal; inactive = no such curve, though single readings can be large or run the other way; the % refers to the polarisation
Tb PFK inh = T. brucei PFK enzyme inhibition; Potency, µM (top dose mostly 57.5 µM), usual class: inhibitors; T. brucei PFK, ADP-Glo luminescence; 0.17% of 330,000 active; also: nearly all actives have a fitted effect of over 60% in size
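Compounds were pin-transferred as a titration series up to 57 uM into substrate buffer (0.5 mM F6P, 0.1 mM ATP, pH 8.0), then 1.25 nM PFK was added and reactions ran 45 min before ADP-Glo detection.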
Large screens that a line does not name were inactive. Unless noted, calls follow the shape of the dose curve; as a rule, active = well fitted curve in the direction sought with a large enough effect; inconclusive = small, poorly fitted or top-dose-only effect, or another doubt; inactive = no such curve, though single readings can be large; an effect the other way counts as inactive or inconclusive.

Cc1ccc(C(NC(=O)C2CCCCC2)c2c(O)ccc3ccccc23)cc1 (stereo not given)	GLP1R cytotox inconclusive, GLP-1R inv ag 4.47µM
COc1ccc(-c2cc3nc4n(c(=O)c3s2)CCC4)cc1	none
COc1ccc(OC)c(C(=O)CSc2ncc3c(n2)-c2ccccc2N(Cc2ccccc2C)S3(=O)=O)c1	none (no result: GLP1R ag, Tb PFK inh)
CNC(=O)CN(Cc1ccccc1)S(=O)(=O)c1ccc(Cl)cc1	none
O=C(C1CCCN(S(=O)(=O)c2ccc(Cl)cc2)C1)N(Cc1cccs1)C1CC1 (stereo not given)	GLP-1R inv ag 10µM
Cc1ccc(C)n1Cc1ccc(C(=O)O)cc1	PGK inhibitor 3.2µM, Pin1 inh inconclusive, Tb PFK inh 6.7µM
CC(C)C(=O)OCc1cc(=O)n2nc(C3CC3)sc2n1	none (no result: GLP1R ag, Tb PFK inh)
CC(=O)c1c(C)[nH]c(C(=O)Nc2ccc(C)c(S(=O)(=O)N(C)C)c2)c1C	none
Cc1ccc(C(=O)N(Cc2ccccc2)C(C)(C)C)cc1C	GLP-1R inv ag 7.1µM
CN(CC(=O)Nc1ccc(Cl)cc1)CC(=O)Nc1sc2c(c1C(N)=O)CCC2	GLP-1R inv ag 4µM (no result: Pin1 inh, Tb PFK inh)
O=C(CN1CCN(Cc2ccc3c(c2)OCO3)CC1)N1CCc2[nH]c3ccc(F)cc3c2C1	GLP-1R inv ag 8.91µM
Cc1ccccc1Nc1c(-c2ccc(N3CCOCC3)cc2)nc2ccc(Cl)cn12	GLP-1R inv ag 10µM (no result: GLP1R ag, Tb PFK inh)
COc1ccc(C(=O)N2c3cc4c(cc3C(C)=CC2(C)C)OCO4)cc1	GLP-1R inv ag 7.94µM
Cc1ccc(N/N=C(\C#N)C(N)=S)cc1C	GLP1R cytotox inconclusive, GLP-1R inv ag 0.28µM
CCC(=O)OCCNc1cc(Sc2nc3ccccc3s2)c2nonc2c1[N+](=O)[O-]	Pin1 inh inconclusive, Tb PFK inh 2.7µM
COc1cc([N+](=O)[O-])ccc1NC(=O)NCC1CCN(Cc2ccc(Cl)cc2)CC1	GLP1R cytotox inconclusive, GLP-1R inv ag 10µM
CCCCN(CCCC)CCNC(=O)Cn1nc(CC)n2c(cc3sc(C)cc32)c1=O	none (no result: GLP1R ag, Tb PFK inh)
N/C(Cc1ccc(Cl)cc1)=N\OC(=O)c1ccc2ccccc2c1	GLP1R cytotox inconclusive, GLP-1R inv ag 7.9µM, GLP1R ag inconclusive
CC1(C)CC(NC(=O)c2cccc(S(=O)(=O)N(Cc3ccccc3)c3ccccc3)c2)CC(C)(C)N1	GLP1R cytotox inconclusive, GLP-1R inv ag inconclusive
COC(=O)c1ccc(NC(=O)CC2C(=O)N(c3ccc(F)cc3)C(=O)N2Cc2ccc(OC)cc2)cc1 (stereo not given)	none (no result: GLP1R ag, Tb PFK inh)
COc1ccc(CN(CCC(c2ccc(F)cc2)C2CCOC(C)(C)C2)C(=O)c2ccco2)cc1 (stereo not given)	GLP1R cytotox inconclusive, GLP-1R inv ag inconclusive
CC1CN(CC(=O)Nc2cccc(C(=O)Nc3cccc(C(F)(F)F)c3)c2)CC(C)O1 (stereo not given)	GLP-1R inv ag inconclusive
Cc1ccc(C)c(N(C(=O)c2nsc(Cl)c2Cl)C(C(=O)NC2CCCC2)c2ccc(O)cc2)c1 (stereo not given)	GLP-1R inv ag 5.62µM
CC(=O)c1ccc(OCCCC(=O)Nc2ccc(C)c(S(=O)(=O)N3CCCCC3)c2)cc1	GLP-1R inv ag 11µM
Cc1c(C(=O)Nc2ccccc2)cnn1-c1ccccc1	GLP-1R inv ag inconclusive (no result: Tb PFK inh)
COc1ccc(-c2[nH]c(-c3ccc4c(c3)OCO4)nc2-c2ccccc2)cc1	GLP1R cytotox inconclusive, GLP-1R inv ag 1.8µM, Pin1 inh inconclusive
CCOc1ccc(NC(=O)CSC2=Nc3ccccc3C3=NC(CC(=O)NCc4ccco4)C(=O)N23)cc1 (stereo not given)	GLP-1R inv ag inconclusive (no result: GLP1R ag, Tb PFK inh)
CC(c1nc2ccccc2n1Cc1ccccc1)N1CCCCC1 (stereo not given)	GLP1R cytotox inconclusive, GLP-1R inv ag 1.3µM
CCCCc1nc(NCCNC(=O)c2ccco2)c(C#N)c2c1CSC(C)(C)C2	none (no result: Pin1 inh)
COc1cc(Br)ccc1C1CC(=O)C(C)C(c2ccc(Br)cc2OC)N1 (stereo not given)	GLP-1R inv ag 10µM
CCCCCCSc1ccc([C@H]2N[C@@](Cc3ccccc3)(C(=O)OC)[C@H]3C(=O)N(C)C(=O)[C@@H]23)cc1	GLP-1R inv ag 11µM
CCCCOP(=O)(OCCCC)C(Nc1ccccc1)c1ccc2c(c1)OCO2 (stereo not given)	GLP-1R inv ag 7.9µM
Cc1ccc2occ(CC(=O)N(Cc3ccc(Cl)cc3)C3CCS(=O)(=O)C3)c2c1 (stereo not given)	GLP-1R inv ag 11µM (no result: GLP1R ag, Tb PFK inh)
